From PubChem BioAssay
In the library only some 21% were active in any assay of this set; here they are far more common.
Pf growth 48h: inhibits P. falciparum growth in the first generation, 48 h; P. falciparum luciferase growth in erythrocytes, 48 h; Potency, µM (highest dose often 28.7 µM), without a hit: at the highest dose activity change, negative = inhibition, usual class: inhibitors; actives 5.9% (n = 310,000); AID 504832; also: potency is read from the fitted curve at half-maximal effect; % is scaled to controls: 0 for no effect and ±100 for the full control effect
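Luciferase-expressing P. falciparum in infected erythrocytes (2% hematocrit, 0.1% parasitemia final) in RPMI 1640/0.5% Albumax were exposed to compound for 48 hours at 37 C, 5% CO2; growth read as luminescence.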
Shiga inhibitor: blocks Shiga toxin action in Vero cells | Vero cells, Shiga toxin protein synthesis inhibition reporter | inhibition, % at 38.7 µM | actives 9.2% (n = 290,000) | AID 2315; in the data active = inhibition mostly above about 28%, no sharp cut-off; inactive = mostly below about 43%; also: 0% is about no effect
Pf growth 96h: P. falciparum growth inhibition at 96 hour, primary screen for plastid delayed-death inhibitors | P. falciparum luciferase reporter growth, 96 h | Potency, µM (doses to about 28.7 µM), for inactives: at the top dose activity change, negative = inhibition, usual class: inhibitors | actives 6.9% (n = 320,000); also: potency is read from the fitted curve at half-maximal effect; % is scaled to controls: 0 for no effect and ±100 for the full control effect
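Erythrocytes infected with luciferase-expressing P. falciparum were dispensed at 2% hematocrit and 0.05% parasitemia (final), then incubated with compounds 96 hours at 37 C in 5% CO2. Luminescence after detection reagent addition reported growth.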
Cycloheximide cs: counter-screen hit for Shiga toxin inhibitors, cycloheximide | cell reporter, cycloheximide protein synthesis inhibition counterscreen | max response, % | actives 12% (n = 300,000) | AID 2314; in the data active = max response mostly above about 13%, no sharp cut-off; inactive = mostly below about 14%; also: read at 38.3 µM for the half of the compounds with a filed dose; 0% is about no effect
* = called active by the depositor; [ ] = dose if it differs, or a comment. Unless noted, calls follow the shape of the dose curve; as a rule, active = well fitted inhibition curve with a large enough effect; inconclusive = small, poorly fitted or top-dose-only effect, or another doubt; inactive = no such curve, though single readings can be large or run the other way.

Results for Cc1ccc(C(=O)NC(=S)N2CCN(C(=O)OC(C)(C)C)CC2)cc1Br ?
Pf growth 48h: 9.2%; Shiga inhibitor: -7.0; Pf growth 96h: -14.1%; Cycloheximide cs: -1.9

What do the screens show for `CC(N)[C@H](O)c1ccc(O)c(O)c1` (stereo not given in full)?
Shiga inhibitor: -14.4; Cycloheximide cs: -5.9

Results for COc1cc(/C=C(\C#N)C(=O)Nc2cccc(C(=O)O)c2)ccc1OCc1ccc(Cl)cc1 ?
Pf growth 48h: 23.9%; Shiga inhibitor: 107.2*; Pf growth 96h: 68.7%; Cycloheximide cs: 52.4*

What do the screens show for `CCOc1ccc(S(=O)(=O)N2CCCCC2)cc1NC(=O)C1CCC1`?
Pf growth 48h: 0.9%; Pf growth 96h: 0.0%

How did COc1ccccc1CN1CC(C(=O)N(C)CCOc2ccccc2)CCC1=O (stereo not given) do in these assays?
Pf growth 48h: 0.0%; Shiga inhibitor: 6.4; Pf growth 96h: inconclusive; Cycloheximide cs: 18.5

How did c1ccc(C(Cc2nc(-c3cccnc3)no2)c2ccccc2)cc1 do in these assays?
Pf growth 48h: inconclusive; Shiga inhibitor: 9.3; Pf growth 96h: inconclusive; Cycloheximide cs: -1.2

What do the screens show for `Cc1cccn2c(=O)c3cc(C(=O)NCc4ccc(F)cc4)c(=N)n(CC4CCCO4)c3nc12` (stereo not given)?
Pf growth 48h: 4.15µM*; Shiga inhibitor: -1.0; Pf growth 96h: 2.94µM*; Cycloheximide cs: 9.0

How did CC(=O)Nc1ccc(S(=O)(=O)NCc2nc(-c3ccccc3C)no2)cc1 do in these assays?
Pf growth 48h: 6.7%; Shiga inhibitor: 16.2; Pf growth 96h: -6.6%; Cycloheximide cs: -5.3

Results for Cc1ccc(Cn2c(=O)c3c(nc4n3CCN4Cc3ccco3)n(C)c2=O)cc1 ?
Pf growth 48h: 13.1µM*; Shiga inhibitor: 0.7; Pf growth 96h: 32.8%; Cycloheximide cs: -0.9

How did CCc1ccc(/C=C2/SC(N3CCOCC3)=NC2=O)cc1 do in these assays?
Pf growth 48h: inconclusive; Shiga inhibitor: 26.0; Pf growth 96h: 2.0%; Cycloheximide cs: 11.3

What do the screens show for `O=C1N(Cc2cccc(Cl)c2)C[C@@H]2C[C@@H](c3cccc4cccnc34)N3CCC[C@@]123`?
Pf growth 48h: inconclusive; Shiga inhibitor: 2.9; Pf growth 96h: inconclusive; Cycloheximide cs: -1.1

Results for Cc1cccc(NC(=O)c2cc(-c3cc(C)c(C)cc3O)n[nH]2)c1 ?
Shiga inhibitor: 43.2*; Pf growth 96h: inconclusive; Cycloheximide cs: 28.3*

Results for Cc1onc(-c2c(F)cccc2Cl)c1C(=O)Nc1sc2c(c1C#N)CCC(C(C)(C)C)C2 (stereo not given) ?
Pf growth 48h: 6.57µM*; Shiga inhibitor: -19.1; Pf growth 96h: inconclusive; Cycloheximide cs: -2.2

Results for CN(CCc1ccccn1)C(=O)CCC1CCCN(C(=O)c2c3c(nn2C)CCCC3)C1 (stereo not given) ?
Pf growth 48h: -10.7%; Shiga inhibitor: 1.7; Pf growth 96h: 8.28µM*; Cycloheximide cs: -3.5

How did CC(C)(C)c1ccc(C(=O)NCCNC(=O)c2ccco2)cc1 do in these assays?
Pf growth 48h: 4.7%; Shiga inhibitor: 28.0; Pf growth 96h: -35.3%; Cycloheximide cs: 2.2

What do the screens show for `COC(=O)c1ccccc1NC(=O)COC(=O)c1ccco1`?
Pf growth 48h: 3.7%; Shiga inhibitor: 2.1; Pf growth 96h: 0.5%[5.75 µM]; Cycloheximide cs: -4.5

How did O=C(N/N=C/c1cnc2ccccc2n1)c1cccc(F)c1 do in these assays?
Pf growth 48h: 67.2%; Shiga inhibitor: active; Pf growth 96h: 19.7%; Cycloheximide cs: 27.1*

What do the screens show for `CCCCC[C@H]1CN(Cc2ccccc2)C(=O)[C@@H]1CC(=O)NCc1ccccc1`?
Pf growth 48h: -6.0%; Shiga inhibitor: -3.4; Pf growth 96h: inconclusive; Cycloheximide cs: -2.3

How did CCOC(=O)/C(C#N)=C1/C=CN(c2ccc(C)cc2)C=N1 do in these assays?
Shiga inhibitor: 64.1*; Pf growth 96h: 15.2%; Cycloheximide cs: 29.5*

What do the screens show for `Cc1sc(N/N=C/c2cccs2)nc1-c1ccccc1`?
Pf growth 48h: 37.1%; Shiga inhibitor: 84.0*; Pf growth 96h: inconclusive; Cycloheximide cs: 43.5*

What do the screens show for `CC1CN=C(N(C(=O)Nc2ccccc2)C(C)c2ccccc2)S1` (stereo not given)?
Pf growth 48h: inconclusive; Shiga inhibitor: 46.5; Pf growth 96h: -19.7%; Cycloheximide cs: 13.3*

How did Cc1ccc(/C=C2\SC(N3CCCCC3)=NC2=O)cc1 do in these assays?
Pf growth 48h: -5.2%; Shiga inhibitor: 72.8*; Pf growth 96h: 390.1%; Cycloheximide cs: 42.4*

How did CC(C)Oc1ccc(S(=O)(=O)N2CCOCC2)cc1NC(=O)C1=COCCO1 do in these assays?
Pf growth 48h: inconclusive; Pf growth 96h: 11.7µM*

What do the screens show for `CCOC(=O)c1c(N)sc(-c2ccccc2)c1C`?
Pf growth 48h: 53.2%; Shiga inhibitor: 68.0*; Pf growth 96h: 12.2%; Cycloheximide cs: 33.6*
